The whole screen tested about 5,500 compounds, of which about 2,000 (36%) were called active. Another 18% or so got no clear call; they are omitted. Rule as the data show it: active = normalized growth mostly below about 0.91 (no sharp cut-off); inconclusive = no clear call, values can overlap the other calls; inactive = mostly above about 0.92. This is one part of the list.
Test: chemical genetic growth profiling, strain panel (AID 1159580);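 also: tested at 20 µM; growth read once vehicle control cultures reached saturation at 30 °C; 1 = growth at the plate median or of vehicle wells; lower values mean less growth of the strain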
Conditions: S. cerevisiae deletion strains, growth OD

Measured: normalized growth

CC1=C(/C=C/C(C)=C/C=C/C(C)=C/C(=O)Nc2ccc(O)cc2)C(C)(C)CCC1
inactive: locus YAL013W, strain DEP1, active compounds read low 0.99 | locus YAL040C, strain CLN3, active compounds read low 1.09 | locus YCL061C, strain MRC1 (second series), active compounds read low 0.995 | locus YDR150W, strain NUM1, active compounds read low 1.01 | locus YDR363W, strain ESC2, active compounds read low 0.968 | locus YER002W, strain NOP16, active compounds read low 1.02 | locus YGR078C, strain PAC10, active compounds read low 1.02 | locus YMR263W, strain SAP30, active compounds read low 0.994 | locus YMR307W, strain GAS1, active compounds read low 0.989 | locus YNL128W, strain TEP1, active compounds read low 1.02 | locus YNL175C, strain NOP13, active compounds read low 1.02 | locus YNL197C, strain WHI3, active compounds read low 1.01 | locus YNL224C, strain SQS1, active compounds read low 0.998 | locus YNL322C, strain KRE1, active compounds read low 0.993 | locus YOR083W, strain WHI5 (second series), active compounds read low 0.952

Source: PubChem BioAssay AID1159580 (chemical genetic matrix, 2015)
